# Screens: PubChem, Broad Institute
# PDI inh: PDI (human) enzyme inhibition; inhibition, % at 10 µM; PDI insulin aggregation turbidity, A650, 90 min; P07237; AID 588391; actives 0.052% (n = 350,000);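 active = mean inhibition across replicates of 30% or more, whatever share of single replicates reach that level; inconclusive = mean inhibition below 30% while every single replicate reaches 30%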
# Target sequence (P07237 whole entry, looked up): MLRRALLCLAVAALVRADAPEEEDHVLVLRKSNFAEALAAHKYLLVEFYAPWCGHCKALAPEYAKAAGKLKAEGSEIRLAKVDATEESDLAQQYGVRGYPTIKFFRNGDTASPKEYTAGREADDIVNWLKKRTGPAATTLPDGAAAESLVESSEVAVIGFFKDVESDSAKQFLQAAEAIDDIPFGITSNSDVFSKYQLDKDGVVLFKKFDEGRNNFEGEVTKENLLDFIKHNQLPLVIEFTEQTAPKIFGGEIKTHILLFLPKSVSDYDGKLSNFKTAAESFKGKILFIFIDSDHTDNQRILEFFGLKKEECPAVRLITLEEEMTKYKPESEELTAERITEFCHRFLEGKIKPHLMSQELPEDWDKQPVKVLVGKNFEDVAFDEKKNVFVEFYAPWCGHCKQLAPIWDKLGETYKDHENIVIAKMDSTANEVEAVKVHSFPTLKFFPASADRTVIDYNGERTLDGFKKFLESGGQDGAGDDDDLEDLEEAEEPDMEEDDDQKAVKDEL
# Rtt109 HAT inh: C. albicans Rtt109 histone acetyltransferase inhibition. Q5AAJ8. purified Rtt109/Vps75, ThioGlo CoA-SH fluorescence, 4 h. inhibition, % at 34.9 µM. actives 0.16% (n = 330,000);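 active = inhibition of at least 50% in every replicate; inconclusive = best replicate reaches 50% inhibition but some replicates fall short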
# ERAP1 inh: ERAP1 (human) enzyme inhibition | recombinant ERAP1, Leu-AMC fluorescence, 60 min | actives 0.15% (n = 340,000) | AID 652197 | inhibition, % at 10.7 µM | Q9NZ08;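 active = mean replicate inhibition of at least 30%, or all replicates individually reaching that 30% level; inactive = mean below 30% and not every replicate reaching it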;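 also: 0% = neutral control wells and 100% = L-leucinethiol positive control wells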
# PvdQ acylase: blocks Pseudomonas aeruginosa PvdQ acylase activity; purified PvdQ acylase, fluorescence plate reader; inhibition, % at 10 µM; actives 0.063% (n = 340,000); in the data active = inhibition above about 30%, passing the limit was not always enough; inconclusive = no clear call, values can overlap the other calls;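 also: 0% = vehicle neutral wells and 100% = reference inhibitor wells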
# ERp5 inh: inhibitors of human ERp5; Q15084; ERp5 insulin aggregation, absorbance 650 nm, 90 min; inhibition, % at 9.99 µM; actives 0.05% (n = 350,000); AID 651711;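 active = mean replicate inhibition above about 25%, with every replicate also reaching it, limit read from the data, passing the limit was not always enough; inconclusive = only one of those two criteria met; inactive = neither criterion met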
# * marks the source's active call; other numbers are inactive results; i = inactive; ? = inconclusive; nt = no result shown; ! = not active in a repeat. Sampled rows, rich in hits. Any-hit rate of the full collection: about 0.35%.
SMILES,PDI inh,Rtt109 HAT inh,ERAP1 inh,PvdQ acylase,ERp5 inh
CN1CCN(S(=O)(=O)c2cccc(C(=O)N(Cc3ccccc3)c3ccccc3)c2)CC1,6,56*,2,8,1
C[C@@H]1CN([C@H](C)CO)C(=O)c2cccc(NS(=O)(=O)c3cn(C)cn3)c2O[C@@H]1CN(C)CC1CCCCC1,nt,nt,1,nt,-7
Nc1nc2ccc(S(=O)(=O)N3CCCCC3)cc2s1,24,152*,12,-20,1
CCCCCCCCCCOC(=O)Cn1c(COc2cccc(C)c2)[n+](C)c2ccccc21,17,0,30*,2,6
CC(C)(C)NS(=O)(=O)c1ccc(NC(=O)Cc2ccccc2[N+](=O)[O-])cc1,11,nt,5,9,9
CCCNC(=O)C[C@@H]1C[C@H]2c3cc(NS(C)(=O)=O)ccc3O[C@H]2[C@@H](CO)O1,nt,nt,2,nt,56*
C[C@]12CC[C@H]3C(=CCc4cc(O)ccc43)[C@@H]1CCC2=O,33*,-3,-1,-7,1
Nc1ccc(C(=O)NN2C(=O)[C@H](Cl)C2c2ccc(Cl)cc2)cc1 (some centres undefined),56*,1,-1,-7,3
C[C@@H]1CN([C@H](C)CO)C(=O)c2cccc(NS(=O)(=O)c3ccc(Cl)cc3)c2O[C@@H]1CN(C)S(=O)(=O)c1ccccc1,nt,nt,-5,nt,-1
O=C(C[C@H]1C[C@H]2c3cc(NC(=O)C4CCC4)ccc3O[C@H]2[C@H](CO)O1)NCCc1ccccc1,nt,nt,1,nt,2
O=C(NC1CCCC1)c1cccc(Cl)c1,1,1,-2,70*,13
C[n+]1ccc(C(=O)Nc2ccccc2Cl)cc1,0,3,102*,-6,4
Cc1ccc(NC(=O)Cn2sc3nc(C)cc(C)c3c2=O)c(Cl)c1,-14,154*,nt,2,-1
O=C(O)c1ccc(N=Nc2c(O)[nH]c3ccc(Br)cc23)cc1,-2,5,0,-22,0
N=c1c(C(=O)NCCN2CCOCC2)cc2c(=O)n3ccccc3nc2n1CCc1ccccc1,-7,-37,51*,-18,-10
CCC1(CC)NC(=O)N(CC(=O)OC(C)C(=O)Nc2ccc(NC(C)=O)cc2)C1=O (centres undefined),0,0,-5,-16,28*
CCCCCCCCCCOC(=O)Cn1c(COc2ccc(OC)cc2)[n+](C)c2ccccc21,0,84*!,nt,-4,nt
COc1ccccc1CN1[C@@H]2CN(C(=O)c3ccc(F)cc3)c3ccccc3[C@@H]2[C@@H]1CO,nt,nt,1,nt,-1
C[C@H](CO)N1C[C@H](C)[C@@H](CN(C)Cc2ccc(Oc3ccccc3)cc2)Oc2ccc(NS(=O)(=O)c3ccc(Cl)cc3)cc2C1=O,nt,nt,-4,nt,-7
COc1ccc(N2C(S)=C(C#N)C(=O)NC2c2ccco2)cc1 (centres undefined),-7,63*,nt,15,nt
CS(=O)(=O)Nc1ccc2c(c1)[C@@H]1C[C@H](CC(=O)O)O[C@@H](CO)[C@@H]1O2,nt,nt,2,nt,-6
O=C1ON=C(c2ccc(Cl)c([N+](=O)[O-])c2)/C1=C/c1cccc([N+](=O)[O-])c1O,9,-3,99*,-11,-22
C/C=C/c1ccc2c(c1)O[C@@H](CN(C)Cc1ccccn1)[C@H](C)CN([C@@H](C)CO)S2(=O)=O,nt,nt,2,nt,-2
O=C1/C(=C/c2ccc(Br)cc2)Oc2cc(O)ccc21,20,nt,-3,10,1
COc1cccc(C(=O)Oc2ccc(/C=N/Nc3ccc(C(=O)O)cc3)cc2OC)c1,0,18,-1,-1,-1
SMILES,PDI inh,Rtt109 HAT inh,ERAP1 inh,PvdQ acylase,ERp5 inh
O=C(c1ccccc1)N1C[C@H]2[C@@H](c3ccccc31)[C@@H](CO)N2Cc1cocn1,nt,nt,0,nt,-3
CCCn1c(/C=C/c2ccccc2)nc2ccccc21,-2,2,nt,6,nt
O=[N+]([O-])c1cccc(/C=N/n2cnnc2)c1O,0,1,nt,-5,nt
C[C@@H]1CN([C@@H](C)CO)C(=O)Cc2cc(NC(=O)Nc3ccccc3)ccc2O[C@H]1CN(C)CC1CC1,nt,nt,4,nt,-7
CN(CC(=O)Nc1cccc(F)c1)C(=O)CCc1nc2ccccc2c(=O)[nH]1,-1,5,49*,-6,4
CCc1ccccc1NC(=O)CN(C)S(=O)(=O)c1ccc(-c2ccc(=O)[nH]n2)s1,6,0,0,-10,-7
O=C(Nc1ncc([N+](=O)[O-])s1)c1cccc([N+](=O)[O-])c1,2,-2,-1,39*,3
CCOC(=O)c1cc2c(=O)n3ccccc3nc2n(Cc2ccco2)c1=NC(=O)c1ccccc1OC,7,-200,36*,7,-1
Cn1cnc(S(=O)(=O)N2[C@@H]3CNC[C@H]2C3c2ccc(/C=C/c3ccccc3)cc2)c1 (some centres undefined),nt,nt,1,nt,2
O=C1C2C3c4ccccc4C(c4ccccc43)C2C(=O)N1Cc1ccco1 (centres undefined),11,2,nt,-24,nt
O=C(Nc1cc(F)ccc1F)N1CC(=O)N2[C@H](CO)[C@@H](c3ccc(-c4cccc(F)c4)cc3)[C@H]2C1,nt,nt,nt,nt,-1
O=C(CCN1C(=O)/C(=C/c2ccc(F)cc2)SC1=S)NC1C=CS(=O)(=O)C1 (centres undefined),-7,-21,-2,-11,-2
Cc1cc(=O)oc2c(CN3CCN(CCO)CC3)c(O)ccc12,0,-4,40*,-7,1
O=C(O)c1cc(N2N=C(C(F)(F)F)/C(=C/C=C/c3ccco3)C2=O)ccc1Cl,5,-7,33*,-9,16
COc1cccc2c1Oc1ncccc1N(C(=O)CCC(=O)NCc1ccc(F)cc1)C2,8,51*,0,0,0
O=C(Oc1ccc(F)cc1)c1ccc2c(=O)n3c(nc2c1)CCC3,6,-1,32*,0,5
CO[C@H]1CC[C@H]2CCOc3ccc(C#N)cc3C(=O)N(C)C[C@H](c3ccccc3)CC(=O)N(C)C[C@H]1O2,nt,nt,-3,nt,3
COc1cc(C2NC(=O)C(C#N)=C(S)N2c2ccccc2)ccc1OC(C)C (centres undefined),-6,122*,nt,-2,nt
COc1ccc(-c2csc(NC(=O)C3CCN(C(=O)c4ccc(F)cc4)CC3)n2)cc1OC,1,16,-6,-13,29*
C[C@@H]1CN([C@H](C)CO)C(=O)c2cc(NC(=O)CCCCCC(=O)Nc3ccccc3N)ccc2O[C@@H]1CN(C)S(=O)(=O)c1ccc(F)cc1,nt,nt,0,nt,-1
O=C(NC1CCCCCCC1)c1cc([N+](=O)[O-])ccc1Cl,2,-5,-3,42*,-1
CCOC(=O)c1c(CN2CCN(C)CC2)n(-c2ccccc2)c2cc(Br)c(O)cc12,14,3,-2,-12,-2
Cc1ccc(C(=O)NCC(=O)OCCOc2ccccc2Cl)cc1,4,56*,1,11,0
